A short description of assay [1]: antimalarial activity against Dd2 strain (AID 2302;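 active = growth inhibition above 50% at the single 2 µM test dose, taken to imply half-maximal potency below 2 µM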;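 also: 0% = DMSO untreated growth and 100% = chloroquine plus artemisinin killed control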). As to conditions: P. falciparum Dd2 in RBCs, LDH growth readout, 72 h; at 2 µM; active compounds read high.
The nature of assay [2]: HepG2 cytotoxicity, primary screen, cytotoxicity control for P. falciparum antimalarial project, cell-based, ATP luminescence (AID 2303;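 active = inhibition above 50%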;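 also: 0% = DMSO wells and 100% = digitonin-killed cells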). As to conditions: HepG2 viability, 24-48 h, at 10 µM, active compounds read high.
For assay [3], the target named is L-lactate dehydrogenase (Plasmodium falciparum (isolate CDC / Honduras)) (UniProt Q27743). Description: PfLDH activity inhibition – cell lysate, 3D7 strain, counter-screen for P. falciparum growth inhibition project (AID 2304).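 Also: 0% = vehicle and 100% = reference inhibitor.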 The note with it: P. falciparum 3D7 crude extract, LDH APAD/NBT absorbance; at 2 µM; active compounds read high.
The nature of assay [4]: inhibition of 3D7 malaria parasite growth – strain 3D7 (AID 2306).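 Also: 0% = DMSO wells and 100% = chloroquine plus artemisinin control wells.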 As to conditions: P. falciparum 3D7 erythrocytic growth, LDH absorbance, 72 h; at 2 µM; active compounds read high.
Assay [5] deals with Calcium-dependent protein kinase 1 (Plasmodium falciparum (isolate 3D7)) (UniProt P62344). Description: PfCDPK1 kinase inhibitors, biochemical, TCAMS library (AID 1159585; cut-off not given, nearly all actives have IC50 up to about 0.98 µM;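 also: inhibitors leave more ATP so luminescence rises with inhibition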). The note with it: recombinant PfCDPK1, Kinase-Glo ATP depletion luminescence.
The target of assay [6] is Plasmodium falciparum protein kinase 6 (PK6, PF3D7_1337100) (UniProt Q8IDW1). In words: PfPK6 kinase inhibitors, biochemical, TCAMS library (AID 1159586). The note with it: recombinant PfPK6, Kinase-Glo ATP depletion luminescence. (Kinase-Glo measures the ATP left after a reaction by luminescence.)
Assay [7] deals with Protein kinase 7 (PK7), Plasmodium falciparum 3D7 (PF3D7_0213400) (UniProt Q7YTF7). In words: inhibition of Plasmodium PK7 catalytic activity – biochemical, TCAMS antimalarial set, Kinase-Glo luminescence (AID 1159587). As to conditions: recombinant PfPK7, Kinase-Glo ATP depletion luminescence.
Assay [8] deals with Calcium-dependent protein kinase 4 (Plasmodium falciparum (isolate 3D7)) (UniProt Q8IBS5). In words: PfCDPK4 kinase inhibitors, biochemical, TCAMS library (AID 1159588; cut-off not given, nearly all actives have IC50 up to about 0.91 µM). The note with it: recombinant PfCDPK4, Kinase-Glo ATP depletion luminescence.

Each structure is given as a SMILES string. Values without a mark were called inactive. For some of these results: Entries with a potency or affinity are not part of this list. The source made the active and inactive calls. Unless noted, no rule for the calls is given here.

A word on the inhibition: it is the change of the read-out against control, counted positive when it falls.

Chain of L-lactate dehydrogenase (Plasmodium falciparum (isolate CDC / Honduras)) (Q27743 whole entry, looked up): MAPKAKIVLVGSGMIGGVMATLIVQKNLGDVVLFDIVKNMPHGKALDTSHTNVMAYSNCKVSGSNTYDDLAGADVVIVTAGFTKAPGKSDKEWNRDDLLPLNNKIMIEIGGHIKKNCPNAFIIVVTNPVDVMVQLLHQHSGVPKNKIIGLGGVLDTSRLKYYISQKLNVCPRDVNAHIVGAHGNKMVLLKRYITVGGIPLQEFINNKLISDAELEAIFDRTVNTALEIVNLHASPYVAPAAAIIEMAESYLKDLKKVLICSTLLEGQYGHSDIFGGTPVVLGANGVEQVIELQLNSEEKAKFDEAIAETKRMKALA
Chain of Calcium-dependent protein kinase 4 (Plasmodium falciparum (isolate 3D7)) (Q8IBS5 whole entry, looked up): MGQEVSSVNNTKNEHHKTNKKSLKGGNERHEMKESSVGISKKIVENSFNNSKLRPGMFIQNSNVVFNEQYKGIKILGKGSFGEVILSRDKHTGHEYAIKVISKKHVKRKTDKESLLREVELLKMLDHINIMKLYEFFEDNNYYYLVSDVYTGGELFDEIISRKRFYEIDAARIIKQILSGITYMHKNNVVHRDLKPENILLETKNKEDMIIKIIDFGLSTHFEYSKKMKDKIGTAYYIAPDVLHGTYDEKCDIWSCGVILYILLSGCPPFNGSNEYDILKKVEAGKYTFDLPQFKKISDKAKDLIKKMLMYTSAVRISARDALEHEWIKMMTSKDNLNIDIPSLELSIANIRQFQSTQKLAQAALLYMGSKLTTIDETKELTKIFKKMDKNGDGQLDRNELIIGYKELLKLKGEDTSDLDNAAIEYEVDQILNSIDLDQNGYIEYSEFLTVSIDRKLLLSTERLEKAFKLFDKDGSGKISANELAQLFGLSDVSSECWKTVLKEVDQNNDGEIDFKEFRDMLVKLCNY
Chain of Calcium-dependent protein kinase 1 (Plasmodium falciparum (isolate 3D7)) (P62344 whole entry, looked up): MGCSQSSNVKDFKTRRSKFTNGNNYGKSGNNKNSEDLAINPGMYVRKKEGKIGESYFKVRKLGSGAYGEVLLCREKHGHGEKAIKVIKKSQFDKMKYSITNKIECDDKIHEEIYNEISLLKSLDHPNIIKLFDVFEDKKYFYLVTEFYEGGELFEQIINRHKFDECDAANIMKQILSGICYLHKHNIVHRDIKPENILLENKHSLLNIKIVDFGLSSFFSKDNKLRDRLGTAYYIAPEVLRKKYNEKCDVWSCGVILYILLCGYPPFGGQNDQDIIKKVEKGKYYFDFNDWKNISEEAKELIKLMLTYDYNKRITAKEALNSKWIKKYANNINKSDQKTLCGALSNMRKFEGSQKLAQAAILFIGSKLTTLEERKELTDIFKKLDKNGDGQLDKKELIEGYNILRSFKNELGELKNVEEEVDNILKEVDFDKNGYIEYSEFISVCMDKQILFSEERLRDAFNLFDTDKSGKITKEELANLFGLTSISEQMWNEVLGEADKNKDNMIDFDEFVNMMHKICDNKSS
Chain of Plasmodium falciparum protein kinase 6 (PK6, PF3D7_1337100) (Q8IDW1 1-305): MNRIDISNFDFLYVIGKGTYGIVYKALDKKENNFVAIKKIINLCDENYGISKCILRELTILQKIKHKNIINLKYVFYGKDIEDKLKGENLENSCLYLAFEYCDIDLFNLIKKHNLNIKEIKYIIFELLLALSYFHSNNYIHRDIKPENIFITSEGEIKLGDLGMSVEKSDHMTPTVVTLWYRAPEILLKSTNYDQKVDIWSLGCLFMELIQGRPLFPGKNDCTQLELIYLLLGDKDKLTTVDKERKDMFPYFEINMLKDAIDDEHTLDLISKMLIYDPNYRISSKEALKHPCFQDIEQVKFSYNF
Chain of Protein kinase 7 (PK7), Plasmodium falciparum 3D7 (PF3D7_0213400) (Q7YTF7 1-343): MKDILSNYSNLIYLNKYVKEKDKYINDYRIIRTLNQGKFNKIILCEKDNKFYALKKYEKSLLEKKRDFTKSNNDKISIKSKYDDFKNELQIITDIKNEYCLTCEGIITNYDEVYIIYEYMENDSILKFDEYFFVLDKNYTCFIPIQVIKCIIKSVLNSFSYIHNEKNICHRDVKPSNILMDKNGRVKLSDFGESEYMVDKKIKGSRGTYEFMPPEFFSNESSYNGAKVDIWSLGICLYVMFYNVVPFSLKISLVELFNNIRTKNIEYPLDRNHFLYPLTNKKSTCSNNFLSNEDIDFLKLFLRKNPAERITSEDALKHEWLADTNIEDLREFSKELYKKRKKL

In the case of `O=c1n(CC2CCCCC2)c2cc(Cl)cc(OCCNc3ccncc3)c2n1CC1CCCCC1`, the figures for the growth inhibition in assay [1] and in assay [4] were 64% (active) and 100% (active), respectively. Moreover, the inhibition in assay [2] is 2%; in assay [3], -3%. For the same compound, the outcome in assay [5], in assay [6], in assay [7] and in assay [8] was inactive.

With `N=c1sc2ccccc2n1CC(O)c1ccc(Cl)c(Cl)c1` (stereo not given), the growth inhibition in assay [1] is 74% (active); in assay [4], 99% (active). The inhibition in assay [2] was 4%; in assay [3], -2%. The result in assay [5], in assay [6], in assay [7] and in assay [8] was inactive.

Regarding `Cc1nc2nc(N)nc(N)c2c(C)c1Cc1c(Cl)cccc1Cl`, the growth inhibition in assay [1] is 5%; in assay [4], 94% (active). Also, the inhibition in assay [2] is 7%; in assay [3], -1%. Besides, the outcome in assay [5], in assay [6], in assay [7] and in assay [8] was inactive.

For `c1cc(CN2CCN(CCN3CCOCC3)CC2)cc(-c2cccc(-c3nc4ccccc4[nH]3)c2)c1`, the growth inhibition in assay [1] and in assay [4] was 100% (active) throughout. Moreover, the inhibition is 29% in assay [2] and -2% in assay [3]. For the same compound, the outcome in assay [5], in assay [6], in assay [7] and in assay [8] was inactive.

Turning to `COc1cc2ccccc2c(CON2C(N)=NC(N)=NC2(C)C)c1OC`, the growth inhibition in assay [1] is 10%; in assay [4], 96% (active). The inhibition in assay [2] is 2%; in assay [3] it was 1%. Moreover, the outcome in assay [5], in assay [6], in assay [7] and in assay [8] was inactive.

For the compound `CCCCCCCCNCCCSCCCNCCCCCCCC`, the results for the growth inhibition in assay [1] and in assay [4] were 47% and 97% (active), respectively. Moreover, the inhibition is 63% (active) in assay [2] and -3% in assay [3]. Also, the outcome in assay [5], in assay [6], in assay [7] and in assay [8] was inactive.

`O=C(CNC1=NCCN1)Nc1ccc(NC(=O)Nc2ccc(NC(=O)CNC3=NCCN3)cc2)cc1`: the growth inhibition is 75% (active) in assay [1] and 90% (active) in assay [4]. Also, the inhibition in assay [2] is -5%; in assay [3], -2%. Also, the result in assay [5], in assay [6], in assay [7] and in assay [8] was inactive.

Turning to `CC(CN(C)C)C(=O)Nc1cccc(-c2ccc(-c3nc4ccc(C(F)(F)F)cc4[nH]3)cc2)c1` (stereo not given), the growth inhibition was 97% (active) in assay [1] and 99% (active) in assay [4]. Also, the inhibition in assay [2] is 26%; in assay [3] it was -2%. Also, the outcome in assay [5], in assay [6], in assay [7] and in assay [8] was inactive.

In the case of `O=C(Nc1ccc(Cl)cc1)c1ccc(CN2CCCN(Cc3cccc(O)c3)CC2)cc1`, the figures for the growth inhibition in assay [1] and in assay [4] were 69% (active) and 100% (active), respectively. Also, the inhibition was 52% (active) in assay [2] and 4% in assay [3]. In addition, the result in assay [5], in assay [6], in assay [7] and in assay [8] was inactive.

Turning to `COc1ccc(NC(=O)[C@H](CC(C)C)Nc2cc(C)nc(NCc3ccccc3C)n2)cc1`, the growth inhibition in assay [1] is 78% (active); in assay [4] it was 101% (active). For the same compound, the figures for the inhibition in assay [2] and in assay [3] were 12% and 0%, respectively. The result in assay [5], in assay [6], in assay [7] and in assay [8] was inactive.

Turning to `CCN(CC)CCN1C(=O)c2oc3ccc(Cl)cc3c(=O)c2C1c1ccc(SC)cc1` (stereo not given), the growth inhibition is 6% in assay [1] and 98% (active) in assay [4]. The inhibition was -5% in assay [2] and -6% in assay [3]. In addition, the outcome in assay [5], in assay [6], in assay [7] and in assay [8] was inactive.

With `Clc1ccc(Nc2nc3nonc3nc2Nc2ccc(Cl)c(Cl)c2)cc1`, the growth inhibition in assay [1] is 92% (active); in assay [4] it was 99% (active). Besides, the inhibition is 75% (active) in assay [2] and 0% in assay [3]. Besides, the outcome in assay [5], in assay [6], in assay [7] and in assay [8] was inactive.

For `CCOc1cc(C)ccc1N1CCN(CCCCNC(=O)c2ccc(NC(=O)c3ccc(Cl)cc3)cc2)CC1`, the growth inhibition was 46% in assay [1] and 100% (active) in assay [4]. Besides, the inhibition was 19% in assay [2] and -5% in assay [3]. Moreover, the result in assay [5], in assay [6], in assay [7] and in assay [8] was inactive.

As to `O=C(Cc1n[nH]c(=O)c2ccccc12)Nc1cccc(C(=O)Nc2cccc(C(F)(F)F)c2)c1`, the values for the growth inhibition in assay [1] and in assay [4] were 90% (active) and 97% (active), respectively. Further, the figures for the inhibition in assay [2] and in assay [3] were 0% and -6%, respectively. Moreover, the outcome in assay [5], in assay [6], in assay [7] and in assay [8] was inactive.

In the case of `Cc1cccc(CNc2nc(C)cc(NCCC(=O)NCCOc3ccccc3)n2)c1`, the growth inhibition in assay [1] was 14%; in assay [4], 98% (active). The inhibition in assay [2] was 18%; in assay [3] it was 0%. Also, the result in assay [5], in assay [6], in assay [7] and in assay [8] was inactive.

As for `Oc1ccc(Cl)c2c1C(c1ccccc1)=NCC2`, the growth inhibition in assay [1] was 43%; in assay [4], 95% (active). In addition, the inhibition is -9% in assay [2] and -4% in assay [3]. The result in assay [5], in assay [6], in assay [7] and in assay [8] was inactive.

On to `CCCCNC[C@@H](O)[C@H](Cc1ccccc1)NC(=O)c1cc(NCC)cc(N2CCCCS2(=O)=O)c1`, for which the growth inhibition in assay [1] was 98% (active); in assay [4], 99% (active). The inhibition in assay [2] is 11%; in assay [3] it was 2%. Besides, the outcome in assay [5], in assay [6], in assay [7] and in assay [8] was inactive.

With `CC[C@H]1CN(C/C=C/c2ccc(OC)cc2)CC[C@H]1CCCc1ccnc2ccc(O)cc12`, the growth inhibition in assay [1] is 72% (active); in assay [4], 99% (active). Also, the inhibition in assay [2] was 24%; in assay [3], 1%. Besides, the outcome in assay [5], in assay [6], in assay [7] and in assay [8] was inactive.

Turning to `COc1ccc(NC(=O)N2CCc3ccc(OCCN(C(C)C)C(C)C)cc32)cc1C(F)(F)F`, the growth inhibition is 6% in assay [1] and 90% (active) in assay [4]. The inhibition is -1% in assay [2] and -2% in assay [3]. Besides, the outcome in assay [5], in assay [6], in assay [7] and in assay [8] was inactive.

`CN1CCCN(Cc2ccc(-c3cccc(NC(=O)c4ccc(C#N)cc4)c3)cc2)CC1`: the results for the growth inhibition in assay [1] and in assay [4] were 26% and 100% (active), respectively. Further, the inhibition in assay [2] was 29%; in assay [3] it was -5%. Besides, the result in assay [5], in assay [6], in assay [7] and in assay [8] was inactive.

For the origin of these results see PubChem BioAssay.
